Molecules are shown by their SMILES. Records with an inconclusive call do not appear. A call without a number means that no potency is given here. Activity calls are given as the source filed them. Unless noted, the call rests on the fitted dose curve.

Tested on in one assay: not listed separately
Put plainly: cAMP Responsive Elements (CRE) small molecule antagonists, cell-based qHTS assay (AID 1963591; active means well fitted inhibition curve with a large enough effect in the signal ratio in the repeat runs, not every such curve was filed as active; the % refers to the signal ratio; further: potency means the concentration at half of the fitted maximal effect). The following applies: CRE-bla HEK293T, beta-lactamase FRET ratio; series mostly up to 92.4 µM. In a few lines:
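Inhibition of NKH477-driven (0.25 uM final) CRE-beta-lactamase signal in HEK293T cells, 3 h compound exposure at 37 °C, detected by FRET substrate fluorescence.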
For the molecule `CCN(CC)C(=O)N[C@@H]1C=C2c3cccc4[nH]cc(c34)C[C@@H]2N(C)C1`, the Potency result is “inactive”.

As for `CCC(C(N)=O)N1CCCC1=O` (stereo not given), the Potency result is “inactive”.

Regarding `O=C(O)CCCCCCNC1c2ccccc2CCc2ccccc21`, the Potency entry is “inactive”.

As to `CCCCC(=O)Cl`, the Potency entry is “inactive”.

For the molecule `COc1cnc(OC)n2nc(NS(=O)(=O)c3c(OCC(F)F)cccc3C(F)(F)F)nc12`, the Potency entry is “inactive”.

For the molecule `COC1=CC(=O)O[C@@H](CCc2ccccc2)C1`, the Potency entry was “inactive”.

Regarding `ClC(Cl)C(Cl)Cl`, the Potency entry was “inactive”.

As to `CCCCCCCC(=O)Cl`, the Potency result was “inactive”.

On to `Cc1cccc2sc3nncn3c12`, for which the Potency entry is “inactive”.

In the case of `CCCCC(CC)COC(=O)OOC(C)(C)C` (stereo not given), the Potency entry was “inactive”.

As to `C=C(Cl)CSC(=S)N(CC)CC`, the Potency entry is “inactive”.

Consider `COc1ccc(C=O)cc1O`, for which the Potency result is “inactive”.

With `COc1cc(CC(C)N)c(OC)cc1Br` (stereo not given), the Potency result is “inactive”.

For the molecule `CCCCCCCCCCCCCN1CC(C)OC(C)C1` (stereo not given), the Potency result was “inactive”.

On to `Cc1cccc(OP(=O)(Oc2cccc(C)c2)Oc2cccc(C)c2)c1`, for which the Potency result is “inactive”.

With `O=C(Nc1ccc2[nH]ccc2c1)c1cc2cc(F)ccc2n1Cc1cccc(F)c1`, the Potency is 61.1 µM (active).

As to `NC1=NC(=O)C(c2ccccc2)O1` (stereo not given), the Potency entry was “inactive”.

The next assay deals with Beta-2 adrenergic receptor (Homo sapiens) (UniProt P07550). Description: Adrenergic beta2 receptor (ADRB2) small molecule antagonists, cell-based qHTS assay (AID 1963592). Further: nearly all actives have a fitted effect of over 50% in size. As to conditions: CHO-ADRB2 cells, isoproterenol-stimulated cAMP HTRF ratio, 0.5 h; series mostly up to 92.4 µM. Put shortly: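 Cells (CHO, stable ADRB2 overexpression) incubated 18-20hr at 37C; compounds added from DMSO; agonist mix (1nM isoproterenol, 100uM IBMX, 25uM Ro-20-1724) added; 0.5hr RT; d2-cAMP and anti-cAMP-cryptate added; 1hr RT; 665/615 nm read.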
Chain of Beta-2 adrenergic receptor (Homo sapiens) (P07550 whole entry, looked up): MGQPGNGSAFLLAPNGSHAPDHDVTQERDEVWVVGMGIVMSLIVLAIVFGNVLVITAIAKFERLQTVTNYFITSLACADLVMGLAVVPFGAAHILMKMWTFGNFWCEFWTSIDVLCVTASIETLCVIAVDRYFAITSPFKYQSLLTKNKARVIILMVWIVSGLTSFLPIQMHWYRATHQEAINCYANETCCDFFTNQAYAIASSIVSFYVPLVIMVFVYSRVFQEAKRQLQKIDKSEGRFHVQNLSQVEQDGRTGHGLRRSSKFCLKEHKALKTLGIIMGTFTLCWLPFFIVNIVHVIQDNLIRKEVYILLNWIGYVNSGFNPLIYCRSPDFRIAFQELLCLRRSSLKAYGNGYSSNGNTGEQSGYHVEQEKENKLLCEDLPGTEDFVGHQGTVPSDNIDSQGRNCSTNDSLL
On to `O=[N+]([O-])c1ccc2c3c(cccc13)CC2`, for which the Potency result was “inactive”.

Turning to `CC(C)[C@H](C(=O)O[C@H](C#N)c1cccc(Oc2ccccc2)c1)c1ccc(Cl)cc1`, the Potency result is “inactive”.

Regarding `CCC(C(N)=O)N1CCCC1=O` (stereo not given), the Potency entry is “inactive”.

With `CCOC(=O)C(Cl)Cc1cc(-n2nc(C)n(C(F)F)c2=O)c(F)cc1Cl` (stereo not given), the Potency entry is “inactive”.

`CCO/N=C(\CC)C1=C(O)CC(c2c(C)cc(C)cc2C)CC1=O` (stereo not given): the Potency entry is “inactive”.

With `O=C(O)CCCCCCNC1c2ccccc2CCc2ccccc21`, the Potency entry was “inactive”.

As for `COP(=O)(OC)O/C(=C\Cl)c1cc(Cl)c(Cl)cc1Cl`, the Potency entry is “inactive”.

Regarding `CS(=O)(=O)c1ccc(C(=O)C2C(=O)CCCC2=O)c(Cl)c1COCC(F)(F)F`, the Potency result was “inactive”.

Regarding `O=C(N/N=C/c1ccc([N+](=O)[O-])o1)c1cc([N+](=O)[O-])cc([N+](=O)[O-])c1O`, the Potency entry is “inactive”.

Take `CCCCC(=O)Cl`: the Potency entry was “inactive”.

For `COC(=O)C(C)N(C(=O)c1ccco1)c1c(C)cccc1C` (stereo not given), the Potency entry was “inactive”.

As for `COc1cnc(OC)n2nc(NS(=O)(=O)c3c(OCC(F)F)cccc3C(F)(F)F)nc12`, the Potency result was “inactive”.

For `COC1=CC(=O)O[C@@H](CCc2ccccc2)C1`, the Potency result was “inactive”.

Turning to `ClC(Cl)C(Cl)Cl`, the Potency entry is “inactive”.

In the case of `CCCCCCCC(=O)Cl`, the Potency result was “inactive”.

`O=[N+]([O-])c1cc([N+](=O)[O-])c2ccccc2c1`: the Potency entry was “inactive”.

In the case of `CCCCCCCCCCCCN(C)C`, the Potency entry is “inactive”.

For the molecule `C=CC[C@]1(O)CC[C@H]2[C@@H]3CCC4=CC(=O)CCC4=C3C=C[C@@]21C`, the Potency result was “inactive”.

Consider `Cc1cccc2sc3nncn3c12`, for which the Potency entry was “inactive”.

For the molecule `CCOP(=O)(OCC)O/C(=C/Cl)c1ccc(Cl)cc1Cl`, the Potency result was “inactive”.

For the molecule `CNNC`, the Potency entry was “inactive”.

Consider `C=C(Cl)CSC(=S)N(CC)CC`, for which the Potency result is “inactive”.

Consider `O=C(CBr)Nc1ccc(Cl)cc1C(=O)c1ccccc1F`, for which the Potency result was “inactive”.

Take `Nc1ccc(Cl)cc1C(=O)c1ccccc1F`: the Potency result is “inactive”.

With `COc1ccc(C=O)cc1O`, the Potency entry was “inactive”.

On to `C[C@]12C=CC(=O)C=C1CC[C@@H]1[C@@H]2CC[C@@]2(C)[C@H]1CC[C@]2(C)O`, for which the Potency result is “inactive”.

Consider `N#CCCl`, for which the Potency entry was “inactive”.

`CCCCCCCCCCCCCN1CC(C)OC(C)C1` (stereo not given): the Potency entry is “inactive”.

`Cc1cccc(OP(=O)(Oc2cccc(C)c2)Oc2cccc(C)c2)c1`: the Potency entry is “inactive”.

With `O=C(Nc1ccc2[nH]ccc2c1)c1cc2cc(F)ccc2n1Cc1cccc(F)c1`, the Potency result was “inactive”.

With `CSc1ccc(C(=O)C(C)(C)N2CCOCC2)cc1`, the Potency result was “inactive”.

For the molecule `NC1=NC(=O)C(c2ccccc2)O1` (stereo not given), the Potency entry was “inactive”.

As for `COP(=S)(OC)Oc1c(Cl)cc(C)cc1Cl`, the Potency result was “inactive”.

The values are drawn from PubChem BioAssay (Tox21).
